This passage reports z-score results from PubChem BioAssay.

A short description of assay [1]: compound effects on lung adenocarcinoma cell viability – A549, calcein-AM fluorescence, 48 h, basal, profiling panel (AID 1162). The note with it: higher = more signal.
A short description of assay [2]: compound effects on differentiated 3T3-L1 adipocyte viability – cell-based, 3T3-L1 adipocytes, calcein-AM fluorescence, 48 h, basal, profiling panel (AID 1163). The conditions noted are these: 3T3-L1 adipocytes viability, higher = more signal.
Assay [3] is described as follows: compound effects on hepatocellular carcinoma cell viability – HepG2, calcein-AM fluorescence, 48 h, basal, profiling panel (AID 1164). The conditions noted are these: higher = more signal.
Assay [4] in a line: compound effects on multiple myeloma cell viability – MM1S, calcein-AM fluorescence, 48 h, basal, profiling panel (AID 1165). The conditions noted are these: higher = more signal.
Assay [5] is described as follows: calcein-AM signal in unstimulated myeloma cells – cell-based, calcein-AM fluorescence, 48 h, PK04 Diversity Set, profiling panel (AID 1166).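 Note: cells grown under basal conditions without added stimulus.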 The note with it: RPMI8226 myeloma viability, higher = more signal.
Assay [6] can be described thus: JC-1 mitochondrial signal, unstimulated HepG2 cells – cell-based, JC-1 fluorescence, 24 h, 100 nL compound, profiling panel (AID 1167). The conditions noted are these: HepG2 mitochondrial potential, higher = more signal.
A short description of assay [7]: JC-1 mitochondrial signal, unstimulated adipocytes – cell-based, JC-1 fluorescence, 3T3-L1 adipocytes, 24 h, 100 nL compound, profiling panel (AID 1168). The note with it: JC-1 mitochondrial fluorescence, higher = more signal, called active from +8 up or from −8 down.
Assay [8] can be described thus: JC-1 mitochondrial signal, unstimulated myeloma cells – cell-based, JC-1 fluorescence, RPMI8226, 24 h, 100 nL compound, profiling panel (AID 1169). The conditions noted are these: JC-1 mitochondrial potential fluorescence, higher = more signal.
Assay [9] can be described thus: JC-1 mitochondrial signal, unstimulated MM1S myeloma – cell-based, JC-1 fluorescence, 24 h, 100 nL compound, profiling panel (AID 1170). The conditions noted are these: MM1S mitochondrial potential, higher = more signal.
Assay [10] can be described thus: resazurin metabolic signal in A549 cells – cell-based, resazurin fluorescence, 24 h, PK04 Diversity Set, profiling panel (AID 1171). The conditions noted are these: A549 viability, higher = more signal, called active from +8 up or from −8 down. (Alamar Blue is a resazurin reagent that responds to reducing activity.)

Calls of active or inactive are those of the source.
Note: test concentration not given here.

On to `COc1ccc(C(O)C2C=CC3C(=O)N(c4ccccc4)C(=O)C3N2Nc2ccccc2F)cc1OCc1ccccc1` (stereo not given), for which the z-score is -0.0678 in assay [1]; -1.77 in assay [2]; -0.561 in assay [3]; 0.0664 in [4]; -0.43 in [5]; -1.51 in [6]. Moreover, the z-score in assay [7] is -0.838 (inactive); in assay [8], -0.75; in [9] it was -0.909; in [10], -0.179 (inactive).

Turning to `CCOC(=O)C[C@H]1[C@H](OC(=O)Cc2ccc3c(c2)OCO3)[C@@H](NC(=O)c2ccc(-c3ccccc3)cc2)c2cc(OCCCO)ccc2N1C(=O)Cc1ccc(OC)cc1`, the z-score is 2.24 in assay [1]; 0.53 in assay [2]; 1.09 in assay [3]; 0.704 in assay [4]; 1.1 in assay [5]; 2.33 in [6]. Further, the z-score is 0.242 (inactive) in assay [7], 0.679 in assay [8], -1.03 in [9] and -0.0841 (inactive) in [10].

With `C=CCNC(=O)[C@@H]1[C@H]2C(=O)O[C@H](c3ccccc3)[C@H](c3ccccc3)N2[C@H](c2ccc(OCCO)cc2)[C@@]12C(=O)Nc1ccc(C#Cc3ccc(OC)cc3)cc12`, the z-score is -0.717 in assay [1]; 1.82 in assay [2]; -0.969 in assay [3]; -0.891 in assay [4]; -1.86 in assay [5]; -1.12 in assay [6]. Further, the z-score was 1.05 (inactive) in [7], -0.592 in assay [8], -0.913 in [9] and -1.03 (inactive) in assay [10].

On to `O=C1OCCC/C=C\[C@H]2OC34C=CCN(CCN5CCOCC5)C(=O)[C@H]3N(CCCO)C(=O)[C@@H]4C12` (stereo not given in full), for which the z-score in [1] was -0.235; in [2] it was 1.01; in assay [3], -0.631; in assay [4] it was 1.19; in [5], -0.87; in assay [6], -1.01. The z-score in assay [7] is -0.734 (inactive); in [8] it was 0.806; in assay [9], 0.486; in assay [10] it was 0.116 (inactive).

`C#CCN(CC=C(C)C)[C@H](CO)c1ccccc1`: the z-score in [1] was -0.589; in assay [2], 1.37; in assay [3], -0.7; in assay [4], 0.0539; in [5] it was -1.2; in [6] it was -1.16. Moreover, the z-score in assay [7] is 0.27 (inactive); in assay [8], -0.383; in assay [9], 0.471; in assay [10], -0.665 (inactive).

Consider `C=CCN1C(=O)[C@@]2(O[C@@H](CCO)[C@H]([Si](C)(C)c3ccc(OC)cc3)[C@H]2C)c2cc(NC(=O)c3ccc(OC)cc3)ccc21`, for which the z-score in assay [1] was -0.52; in assay [2], -0.196; in assay [3], -4.47; in [4], -2.73; in [5], -4.36; in assay [6], -1.69. For the same compound, the z-score in [7] is 1.58 (inactive); in assay [8], -1.02; in assay [9] it was -1.97; in [10] it was -2.27 (inactive).

As for `CC(C)(C)OC(=O)CC[C@]1(C(=O)NCC(O)CO)COC(c2ccc(OCCCO)cc2)=N1` (stereo not given in full), the z-score was 0.208 in assay [1]; -0.388 in assay [2]; -0.665 in assay [3]; -1.01 in assay [4]; 0.418 in assay [5]; -0.76 in assay [6]. Further, the z-score in [7] was 0.176 (inactive); in assay [8], 0.527; in [9], -0.23; in assay [10] it was 0.706 (inactive).

As to `COC(=O)[C@@]1(Cc2ccc(OC)cc2)[C@H]2c3cc(C(=O)N4CCCC4)n(Cc4ccccc4)c3C[C@H]2CN1C(=O)c1ccccc1`, the z-score was -0.549 in [1]; 0.39 in assay [2]; -0.331 in assay [3]; -1.63 in assay [4]; -2.12 in [5]; 2.44 in assay [6]. In addition, the z-score in [7] is -1.07 (inactive); in [8] it was -0.933; in assay [9] it was -1.3; in assay [10], -2.5 (inactive).

In the case of `O=C1O[C@@H](c2ccccc2)[C@@H](c2ccccc2)N2[C@@H](c3ccc(OCCO)cc3)[C@]3(C(=O)Nc4ccccc43)[C@@H](C(=O)NC[C@H](O)c3ccccc3)[C@H]12`, the z-score in assay [1] is -0.462; in assay [2], -0.0144; in assay [3], -0.328; in assay [4], -0.38; in [5] it was -0.575; in assay [6], -1.76. Also, the z-score in assay [7] was -0.872 (inactive); in assay [8] it was -0.53; in assay [9], -0.226; in assay [10], 0.496 (inactive).

With `COc1ccc([Si](C)(C)[C@H]2[C@H](CC(=O)N3Cc4ccccc4C[C@H]3CO)O[C@@]3(C(=O)N(Cc4ccc(N5CCC5=O)cc4)c4ccccc43)[C@@H]2C)cc1`, the z-score in assay [1] is -0.279; in [2], 0.656; in assay [3] it was -0.727; in [4], -2.32; in assay [5], -3.26; in assay [6], 1.67. Also, the z-score was 0.657 (inactive) in assay [7], -1.04 in assay [8], -0.928 in [9] and -0.0964 (inactive) in [10].

For `NCCCCCNC(=O)[C@@H]1C[C@@H]2C(=O)NCC(=O)N2[C@@H]1c1ccc(O)cc1`, the z-score in assay [1] is 0.685; in assay [2], -0.366; in assay [3], 0.678; in assay [4] it was 0.545; in [5] it was 0.895; in [6], 1.32. Besides, the z-score in assay [7] is 0.114 (inactive); in [8], -0.0558; in assay [9], -0.408; in assay [10], 0.508 (inactive).

As to `CCN(CC)c1ccc(N2CC=CC34O[C@@H]5/C=C\CCC(C)OC(=O)C5[C@H]3C(=O)N(C(CO)C(C)C)[C@@H]4C2=O)cc1` (stereo not given in full), the z-score in assay [1] was -0.0553; in [2] it was -1.18; in assay [3], 0.936; in [4] it was 1.26; in assay [5], -0.208; in [6], 0.96. In addition, the z-score is -0.118 (inactive) in assay [7], 0.0122 in assay [8], 1.01 in [9] and 0.406 (inactive) in assay [10].

Turning to `CC(C)(C)OC(=O)CC[C@@]1(C(=O)NCC(O)CO)N=C(c2ccc(OCCCO)cc2)O[C@@H]1c1ccccc1N=[N+]=[N-]` (stereo not given in full), the z-score was 1.79 in assay [1]; -0.309 in [2]; 1.34 in [3]; -0.312 in assay [4]; 0.0549 in [5]; 1.73 in assay [6]. For the same compound, the z-score in assay [7] is 2.9 (inactive); in assay [8] it was 0.11; in [9], -0.884; in assay [10], 0.642 (inactive).

For `COC(=O)[C@@]1(Cc2ccccc2)[C@H]2c3cc(C(=O)N4CCCC4)n(CC4CC4)c3C[C@H]2CN1C(=O)c1ccccc1`, the z-score was -1.46 in assay [1]; 0.643 in assay [2]; -0.303 in assay [3]; -0.39 in assay [4]; -2.15 in assay [5]; 1.51 in assay [6]. The z-score in assay [7] was -1.77 (inactive); in assay [8], -0.516; in [9], -0.569; in assay [10] it was -1.51 (inactive).

In the case of `O=C1OCCC/C=C\[C@H]2OC34C=CCN(Cn5nnc6ccccc65)C(=O)[C@H]3N(CCCCCCO)C(=O)[C@@H]4C12` (stereo not given in full), the z-score was 1.06 in assay [1]; 0.469 in assay [2]; 1.42 in assay [3]; 1.8 in [4]; -0.0474 in [5]; 0.733 in [6]. In addition, the z-score in assay [7] was 0.932 (inactive); in assay [8], -0.263; in assay [9], -1.14; in assay [10], 0.818 (inactive).

On to `CCOC1=C2C(CN(S(=O)(=O)c3ccc(C)cc3)C2c2ccc(C)cc2)C2C(=O)N(c3ccccc3)C(=O)C2C1` (stereo not given), for which the z-score in assay [1] is -0.592; in assay [2], -0.843; in assay [3] it was 0.58; in [4] it was 0.729; in assay [5], 0.285; in [6], 0.247. The z-score was 1.2 (inactive) in assay [7], 1.1 in [8], -1.37 in assay [9] and -0.376 (inactive) in [10].
